27 compounds from PubChem BioAssay (NCATS) can be followed below.

Assay [1] has as its target Glutathione peroxidase 1 (Homo sapiens) (UniProt P07203). Briefly: Primary qHTS Assay for Inhibitors of Recombinant Selenoprotein Glutathione Peroxidase 1 (GPX1) (AID 1845191). Further: nearly all actives have a fitted effect of over 65% in size. On activity, negative = inhibition: on the % scale 0 is the no-effect control and ±100 the full control effect. The essentials:
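GR-coupled assay: compounds preincubated 30 min at room temperature with GPX1, then reaction started with CHP; final 10 nM GPX1, 1 mM GSH, 0.5 mM CHP, 0.5 mM NADPH, 100 nM GR, 0.01% BSA, pH 7.5 Tris buffer. NADPH fluorescence (340/450 nm) read at 0 and 15 min.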

The target in assay [2] is Phospholipid hydroperoxide glutathione peroxidase GPX4 (Homo sapiens) (UniProt P36969). Nature of the assay: Primary qHTS Assay for Inhibitors of Recombinant Selenoprotein Glutathione Peroxidase 4 (GPX4) (AID 1845192). Further: nearly all actives have a fitted effect of over 65% in size. On activity change, negative = inhibition: series mostly up to about 50 µM; on the % scale 0 is the no-effect control and ±100 the full control effect. The essentials: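 GR-coupled assay: recombinant GPX4 preincubated 30 min with compound at room temperature; final 200 nM GPX4, 1 mM GSH, 0.5 mM cumene hydroperoxide, 0.5 mM NADPH, 100 nM GR, 0.01% BSA, pH 7.5 Tris. NADPH fluorescence (340/450 nm) read at 0 and 15 min.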
A general note: In qHTS, concentration-response curves come from the screen itself.

For assay [3], the target named is Luciferin 4-monooxygenase (Photinus pyralis) (UniProt P08659). Nature of the assay: Primary firefly luciferase (FLuc) qHTS assay for identification of artifact compounds. (AID 1845220). Further: nearly all actives have a fitted effect of over 60% in size.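 On activity change, negative = inhibition: series mostly up to about 54 µM; plate controls were DMSO vehicle for no effect and no enzyme for full effect.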 Put shortly:
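D-luciferin and ATP (10 uM each, final) in Tris acetate buffer pH 7.6 were incubated with compounds for 15 min at room temperature. The reaction was started with 10 nM Photinus pyralis luciferase and luminescence read after 5 min. Percent inhibition was fitted to a 4-parameter Hill equation.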

Assay [4] concerns Nanoluciferase (engineered Oplophorus gracilirostris luciferase). Briefly: Primary Nanoluciferase (NLuc) qHTS assay for identification of artifact compounds. (AID 1845222).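 Further: series mostly up to about 54 µM; 0% = DMSO and -100% = no enzyme.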 Put shortly:
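Diluted conditioned medium from NLuc-expressing S16 cells treated with compounds for 15 min at room temperature, then Nano-Glo substrate added; luminescence read after 5 min. Percent inhibition versus no-enzyme and DMSO controls fitted to 4-parameter Hill equation.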

Assay [5] in a line: Primary fluorescence-based thiol-reactive (MSTI) qHTS assay for identification of artifact compounds. (AID 1845221). Further: nearly all actives have a fitted effect of over 65% in size. Further: potency means the concentration at half of the fitted maximal effect. The essentials:
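In PBS pH 7.4 with 2% DMSO, each compound met 4 uM MSTI for one hour at ambient temperature, shielded from light, before fluorescence detection.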

The nature of assay [6]: Primary redox qHTS assay for identification of artifact compounds. (AID 1845223).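 Further: 0% = DMSO and 100% = reference compound.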 Put shortly: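 Amplex Red (25 uM) and HRP (250 mU/mL) in HBSS, with compounds for 15 min, then 250 uM DTT for 30 min, room temperature, dark. Fluorescence 525/598 nm read; normalized to DMSO and 10 uM DA3003; Hill fit.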

A number with no mark means an inactive call. Records with an inconclusive call do not appear. Active and inactive are the calls of the source. The call rests on the fitted dose curve; in most records, active means well fitted curve in the direction sought with a large enough effect; inconclusive means small, poorly fitted or top-dose-only effect, or another doubt; inactive means no such curve, though single readings can be large; an effect the other way counts as inactive or inconclusive.

Phospholipid hydroperoxide glutathione peroxidase GPX4 (Homo sapiens), sequence (P36969 whole entry, looked up): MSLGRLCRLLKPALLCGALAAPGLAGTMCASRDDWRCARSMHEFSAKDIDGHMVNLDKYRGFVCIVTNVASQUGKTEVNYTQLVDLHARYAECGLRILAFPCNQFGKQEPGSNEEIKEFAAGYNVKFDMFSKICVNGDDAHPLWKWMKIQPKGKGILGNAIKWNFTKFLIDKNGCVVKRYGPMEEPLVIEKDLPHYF
Glutathione peroxidase 1 (Homo sapiens), sequence (P07203 whole entry, looked up): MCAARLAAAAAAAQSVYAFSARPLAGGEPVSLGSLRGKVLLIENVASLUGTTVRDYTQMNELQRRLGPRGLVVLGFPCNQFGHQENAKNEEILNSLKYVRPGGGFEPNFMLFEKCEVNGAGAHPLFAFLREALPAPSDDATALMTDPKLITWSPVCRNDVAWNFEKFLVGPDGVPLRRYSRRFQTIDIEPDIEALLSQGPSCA

Take `Cc1cccc(/C=N/Nc2cc(N3CCOCC3)n3nc(-c4ccncc4)cc3n2)c1`: the Potency result in assay [1], in assay [2], in assay [3] and in assay [4] was “inactive” throughout.

For the compound `Cc1ccc(C(=O)N(CCCN)C(c2oc3cc(Cl)ccc3c(=O)c2Cc2ccccc2)C(C)C)cc1` (stereo not given), the Potency entry in assay [1], in assay [2], in assay [3] and in assay [4] was “inactive” in each case.

On to `C=CC(=O)Nc1cc(Nc2ncc(Cl)c(-c3c[nH]c4ccccc34)n2)c(OC)cc1N(C)CCN(C)C`, for which the Potency entry in assay [1], in assay [2], in assay [3] and in assay [4] was “inactive” each time.

As to `Cc1ccc(S(=O)(=O)c2ccc([N+](=O)[O-])o2)cc1`, the Potency result in assay [1], in assay [2], in assay [3] and in assay [6] was “inactive” throughout. For the same compound, in assay [5], the Potency was 10.6 µM (active).

As to `COc1c2c(c(C)c3c1C(=O)OC3)OC1(C)CC(O)C(C(C)(C)O)C(C)(CCC(=O)O)C1C2` (stereo not given), the Potency entry in assay [1], in assay [2], in assay [3] and in assay [4] was “inactive” throughout.

Take `Cc1cc(Cl)ccc1COc1ccnn1-c1cc(C(=O)O)ccn1`: the Potency entry in assay [1], in assay [2], in assay [3], in assay [5] and in assay [6] was “inactive” in each case.

Consider `C=C1C(OC2OCC(O)C(O)C2O)CC2C(C)(C)C(O)CCC2(C)C1CC/C(C)=C\CO` (stereo not given), for which the Potency entry in assay [1], in assay [2], in assay [3] and in assay [4] was “inactive” each time.

As for `COc1ccc(CC2C(=O)NC(C)C(=O)N(C)C3Cc4ccc(cc4)Oc4cc(ccc4OC4OC(CO)C(O)C(O)C4O)CC(C(=O)NC(C)C(=O)NC(C)C(=O)N2C)N(C)C3=O)cc1` (stereo not given), the Potency result in assay [1] and in assay [2] was “inactive” each time. For the same compound, the activity change, negative = inhibition in assay [3] was -7.7% [at 11.6 µM]. In assay [4], the activity, negative = inhibition is -5.37% [at 11.6 µM].

Turning to `CC(=O)O[C@@H]1CC(C)=C2[C@H]1[C@H](C)CC[C@H]2/C=C(\C)C(=O)O`, the Potency result in assay [1], in assay [2], in assay [3] and in assay [4] was “inactive” in each case.

In the case of `C/C=C/C1=CC2=C(CO1)C(=O)C(C)(O)C(OC(=O)c1c(C)cc(OC)cc1O)C2` (stereo not given), the Potency result in assay [1], in assay [2], in assay [3] and in assay [4] was “inactive” each time.

`COC1C(CO)OC(n2cnc3c(=O)[nH]cnc32)C1O` (stereo not given): the Potency result in assay [1], in assay [2], in assay [3] and in assay [4] was “inactive” throughout.

Consider `C=C1CCC2C(C)(C)CCC[C@]2(C)[C@H]1C/C=C(\CO)C(=O)C(=O)O` (stereo not given in full), for which the Potency result in assay [1], in assay [2], in assay [3] and in assay [4] was “inactive” throughout.

For `C[C@@H]1CCC/C=C/[C@H]2CC(=O)C[C@@H]2[C@@H](O)/C=C/C(=O)O1`, the Potency result in assay [1], in assay [2], in assay [3] and in assay [4] was “inactive” throughout.

With `C[C@@H]1CC[C@]2(C(=O)O)CC[C@]3(C)C(=CCC4[C@@]5(C)C[C@@H](O)[C@H](O)[C@@](C)(CO)C5CC[C@]43C)C2[C@]1(C)O` (stereo not given in full), the Potency entry in assay [1], in assay [2], in assay [3] and in assay [4] was “inactive” throughout.

On to `C=C1[C@@H]2CC[C@@H]3[C@@](CCC4C(C(=O)O)(C(=O)O)C[C@@H](O[C@@H]5O[C@H](CO)[C@@H](O)[C@H](O)[C@H]5OC(=O)CC(C)C)C[C@]43C)(C2)[C@H]1O` (stereo not given in full), for which the Potency entry in assay [1], in assay [2], in assay [3] and in assay [4] was “inactive” throughout.

For the compound `CC(C)CC1NC(=O)C2CC3(O)c4ccccc4NC3N2C1=O` (stereo not given), the Potency entry in assay [1], in assay [2], in assay [3] and in assay [4] was “inactive” each time.

Turning to `COc1ccc(N2CCOCC2)c2sc(NC(=O)N3CCC(C)(O)CC3)nc12`, the Potency entry in assay [1], in assay [2], in assay [3] and in assay [4] was “inactive” in each case.

In the case of `C=C[C@]1(C)C[C@H](O)[C@@H]2[C@H](OC(=O)[C@@H]2C)C1/C(C)=C/O[C@@H]1O[C@H](CO)[C@@H](O)[C@H](O)[C@H]1O` (stereo not given in full), the Potency entry in assay [1], in assay [2], in assay [3], in assay [4] and in assay [6] was “inactive” each time.

As to `CC1=C(C(=O)O[C@@H]2O[C@H](COC3OCC(O)C(O)C3O)[C@@H](O)[C@H](O)[C@H]2O)C(C)(C)CCC1` (stereo not given in full), the Potency entry in assay [1], in assay [2], in assay [3] and in assay [4] was “inactive” in each case.

For the compound `CC(O)/C=C/C1(O)C2(C)COC1(C)CC(O)C2` (stereo not given), the Potency result in assay [1], in assay [2], in assay [3], in assay [4] and in assay [6] was “inactive” in each case.

As to `CC(O)/C=C/C1OC(=O)CC1Nc1ccc(C(=O)O)cc1` (stereo not given), the Potency entry in assay [1], in assay [2], in assay [3] and in assay [4] was “inactive” in each case.

On to `O=S(=O)(Nc1ccccn1)c1ccc(N=Cc2c(O)[nH]c3ccc4ncsc4c23)cc1`, for which the outcome in assay [1] was “inactive [at 9.52 µM]”; in assay [2], “inactive [at 9.73 µM]”; in assay [3], “inactive [at 11.6 µM]”. The activity, negative = inhibition in assay [4] is -7.47% [at 11.6 µM].

Take `CC(CO)C1CCC2(C)CC3C(CO)CC(O)C3C(C)(O)C/C=C/12` (stereo not given): the Potency result in assay [1], in assay [2], in assay [3] and in assay [4] was “inactive” in each case.

With `COc1cc2ncnc(Nc3ccc(O)cc3)c2cc1OC`, the Potency entry in assay [1], in assay [2], in assay [3], in assay [4] and in assay [6] was “inactive” each time.

`COc1ccc(/C=C/C(=O)O[C@@H]2[C@@H](O)[C@H](C)O[C@@H](O[C@H]3[C@@H]4C=CO[C@@H](O[C@H]5O[C@@H](CO)[C@H](O)[C@@H](O)[C@@H]5O)[C@@H]4[C@@]4(CO)O[C@@H]34)[C@@H]2OC(C)=O)cc1`: the Potency result in assay [1], in assay [2], in assay [3] and in assay [4] was “inactive” in each case.

Regarding `N#Cc1ccc(C(=O)N2CCC3(CC2)N=C(N)c2c(F)ccc(F)c2N3)cn1`, the Potency result in assay [1], in assay [2], in assay [3], in assay [4] and in assay [6] was “inactive” throughout.

In the case of `CC(C)[C@@](C)(O)[C@@H]1CN(c2nc(-c3[nH]nc4ncccc34)c(F)cc2Cl)CCN1`, the Potency result in assay [1], in assay [2], in assay [3], in assay [4] and in assay [6] was “inactive” in each case.
